Shown are actives, neighbours in structure and some others; about 3.3% of the full set was active somewhere.
AmpC inh no detg: inhibitors of E. coli AmpC beta-lactamase without detergent; P00811; AmpC nitrocefin hydrolysis, absorbance 480 nm, 0.0001% Triton; Potency, µM (series often up to 57.1 µM), for the others: at the highest dose activity change, negative = inhibition, usual class: inhibitors; 330,000 tested, 0.52% active; AID 485341;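 note: plate controls were no compound for no effect and no enzyme for full effect; nearly all actives have a fitted effect of over 20% in size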
Target sequence (P00811 whole entry, looked up): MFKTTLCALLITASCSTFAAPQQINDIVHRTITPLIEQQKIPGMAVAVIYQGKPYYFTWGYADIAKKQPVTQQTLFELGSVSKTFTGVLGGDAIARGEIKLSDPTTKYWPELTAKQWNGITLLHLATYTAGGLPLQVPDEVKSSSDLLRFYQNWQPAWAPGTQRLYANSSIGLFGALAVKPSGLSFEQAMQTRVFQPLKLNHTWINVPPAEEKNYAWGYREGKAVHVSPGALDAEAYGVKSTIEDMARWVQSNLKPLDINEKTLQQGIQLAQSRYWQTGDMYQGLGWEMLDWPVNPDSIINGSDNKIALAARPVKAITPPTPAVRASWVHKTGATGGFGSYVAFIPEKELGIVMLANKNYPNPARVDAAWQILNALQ
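20 mM phosphate pH 7.0 + 0.01% (detergent screen) or 0.0001% Triton X-100; 5.3 nM AmpC reagent; cpd preinc 15 min RT; nitrocefin (800 uM stock) to start; A480 q20 s × 4 min; Activity was normalised to no-enzyme and no-compound control wells.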
Sm TGR inh: inhibitors of Schistosoma mansoni thioredoxin glutathione reductase; Q962Y6; purified TGR, DTNB reduction, TNB absorbance 405 nm; AID 485364; Potency, µM (titrated, usually from 114 µM), for the others: at the top dose activity change, negative = inhibition, actives largely listed as inhibitors; 360,000 tested, 3% active; note: nearly all actives have a fitted effect of over 60% in size
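Kinetic colorimetric format: TGR-catalysed, NADPH-driven DTNB reduction monitored via TNB absorbance. Enzyme dispensed at 20 nM; compound exposure 15 min at room temperature before reaction start.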
AmpC inh detg: AmpC beta-lactamase inhibition with detergent present | Potency, µM (titrated, usually from 114 µM), inactives show top-dose activity change, negative = inhibition, most hits filed as inhibitors | AmpC hydrolysis of nitrocefin, absorbance 480 nm, 0.01% Triton | P00811 | AID 485294 | 370,000 tested, 0.041% active;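 note: 0% = no-compound wells and -100% = no-enzyme wells; nearly all actives have a fitted effect of over 25% in size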
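AmpC (5.3 nM in the dispensed reagent) in 20 mM phosphate pH 7.0 with 0.01% (detergent screen) or 0.0001% Triton X-100 was preincubated with compounds for 15 min at room temperature. Nitrocefin was then added from an 800 uM solution, and hydrolysis was followed at 480 nm.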
The depositor's hits bear a star; ? = inconclusive; . = no result given; [ ] = remark or other dose. Calls come from the whole dose curve; as a rule, active = well fitted curve in the direction sought with a large enough effect; inconclusive = small, poorly fitted or top-dose-only effect, or another doubt; inactive = no such curve, though single readings can be large; an effect the other way counts as inactive or inconclusive. Unless noted, % is set by controls: 0 for no effect and ±100 for the full control effect; potency is the fitted concentration of half-maximal effect.

SMILES	AmpC inh no detg	Sm TGR inh	AmpC inh detg
CCCCNc1nc(Oc2ccc(=O)n(-c3ccccc3)n2)nc(N(C)C)n1	.	-2.0%	8.2%
S=C(Sc1ccc(Cl)cc1)Sc1ccc(Cl)cc1	-15.7%	2µM*	8.6%
Cc1cc(C)cc(N=c2c([N+](=O)[O-])nn(-c3ccc4c(c3)OCCO4)n2O)c1	-59.5%	2.5%	3.4%
CCN(CC)CCOC(=O)c1ccc(NC(=O)c2cc3cccc(OC)c3oc2=O)cc1	.	6.3%	-2.8%
Cc1ccc2c(nc3s/c(=C\c4ccc(-c5ccccc5C(=O)O)o4)c(=O)n32)c1C	-25.9%	-26.0%	-7.6%
CN1CCN(C(=O)c2cc3cc(F)ccc3[nH]2)CC1	-11.0%	11.1%	-2.4%
CCOc1ccc(NC(=O)CN2CCSc3ccc(S(=O)(=O)N4CCCC4)cc32)cc1	.	3.2%	18.7%
Cc1ccc(C(=O)COC(=O)CCC(=O)Nc2ccc(Oc3ccccc3)cc2)cc1	.	18.4%	9.6%
COCc1ccc(CN2CCc3c([nH]c4ccccc34)C2CC(C)C)o1 (stereo not drawn)	33.0%	35.5µM*	2.8%
COc1ccc(CCNC(=O)c2cc3c(=O)n(C)c4cc(Cl)ccc4c3s2)cc1OC	.	11.8%	-5.5%
CCN1C(C(=O)c2ccccc2)=C(OC(=O)COc2ccc(C)cc2)c2ccccc2S1(=O)=O	.	10µM*	-6.3%
COc1ccc(O)c(-c2cc(C(F)(F)C(F)F)nc(-c3ccccc3)n2)c1	-10.6%	2.5%	0.1%
COc1ccc(/C=C/C(=O)OCC(=O)Nc2cc(S(=O)(=O)N(C)C)ccc2Cl)cc1	-13.8%	-0.3%	2.2%
CCn1c(=S)sc2c(=O)n(-c3ccccc3)c(=S)[nH]c21	-16.2%	22.4µM*	-1.0%
Cc1ccc(S(=O)(=O)c2cnc(SC(C)C(=O)Nc3ccccc3)[nH]c2=O)cc1 (stereo not drawn)	.	-1.8%	20.5%
N=C1/C(=C\c2coc3ccccc3c2=O)C(=O)N=C2SC(c3ccncc3)=NN12	-29.4%	0.0%	-9.1%
CCOc1ccc(NC(=O)C(=O)NCC(c2cccnc2)N2CCc3ccccc32)cc1 (stereo not drawn)	.	1.2%	-3.1%
O=C(Nc1nc2n(n1)C(c1ccccc1)C=C(c1ccccc1)N2)c1ccco1 (stereo not drawn)	-35.9%	1.78µM*	-12.4%
Cc1cc(C)c2c(=O)n(CC(=O)NC3CCCC3)sc2n1	-27.8%	?	?
Cc1ccc(-c2nnn(CC(=O)N(CCO)C(C(=O)NC3CCCC3)c3ccc(F)cc3)n2)o1 (stereo not drawn)	6.2%	12.0%	2.2%
Cc1ccc(C(=O)c2cn(CC(=O)Nc3ccc4c(c3)OCCO4)c3nc(C)ccc3c2=O)cc1	.	4.0%	13.6%
COc1cccc(NC(=O)c2cn(C3CCCCC3)c(=O)c3c2c2ccccc2n3C)c1	.	-0.4%	11.5%
CC(C)CC(O)(c1ccccc1)C(CN1CCOCC1)c1ccccc1 (stereo not drawn)	133.5%	-10.3%	-0.1%
O=C(NCc1ccccc1)c1cnc(N2CCCCC2)c2ccccc12	.	-1.3%	-4.5%
COc1cccc(NC(=O)/C=C/c2ccco2)c1	-43.4%	10µM*	-12.2%
SMILES	AmpC inh no detg	Sm TGR inh	AmpC inh detg
Cc1ccc(-c2ccc(C(=O)NCc3ccc(Cl)cc3)o2)c2ccccc12	?	14.1µM*	-13.3%
CCOc1ccc(CCNC(=O)/C=C/c2ccco2)cc1OCC	6.5%	6.31µM*	-8.3%
COc1ccc(NC(=O)c2nnn(Cc3ccc(Br)cc3F)c2N)c(OC)c1	.	2.4%	-7.9%
COC(=O)c1cc(NC(=O)c2ccccc2)c(=O)oc1C	-14.6%	-20.4%	-4.4%
CCCc1cc(=O)oc2c(CN3CCN(C)CC3)c(O)c(Cl)cc12	-4.4%	?	-22.1%
COc1ccc(NS(=O)(=O)c2ccc(NC(=O)c3ccc(Br)cc3)cc2)nn1	-42.9%	.	1.4%
Cc1cc(C)c2cc(CN(Cc3ccc4c(c3)OCO4)Cc3nnnn3Cc3ccco3)c(=O)[nH]c2c1	?	39.8µM*	-5.1%
CC(C)COc1ccc(C(=O)N(CC(=O)Nc2ccccc2C(F)(F)F)Cc2ccco2)cc1	32.3%	-4.4%	?
CCOC(=O)CCCCC(=O)c1[nH]c(=O)[nH]c1CSCCO	-18.6%	-16.3%	-6.8%
Cc1cc(NC(=O)C(C)SCC(=O)Nc2ccccc2N2CCCC2)no1 (stereo not drawn)	-7.3%	-18.6%	9.0%
CCOc1ccc(-c2nnc(-c3ccccc3)n2-c2ccccc2)cc1	5.62µM*	-5.6%	0.6%
Cc1ccc(Cn2ccc(NC(=O)c3cc(-c4ccc(Cl)c(Cl)c4)on3)n2)cc1	.	-1.4%	21.8%
CCOC(=O)C1=C(CS(=O)(=O)c2ccc(F)c(C)c2)NC(=O)NC1c1ccccc1OC (stereo not drawn)	.	-0.7%	-3.1%
Cc1ccc(NC(=O)c2ccc(-n3cccn3)c([N+](=O)[O-])c2)cc1C	-29.8%	11.2µM*	3.3%
Cc1ccc(S(=O)(=O)N2CN(Cc3ccco3)c3nc4ccccc4nc32)cc1C	-46.0%	?	5.4%
C=CCN1CC[C@]23c4c5ccc(O)c4OC2C(O)CC[C@@]3(O)[C@H]1C5 (stereo partly drawn)	-15.9%	.	.
NS(=O)(=O)c1cccc(NC(=O)CSc2nc3nc(-c4cccs4)cc(C(F)(F)F)c3c(=O)[nH]2)c1	15.8µM*	-16.9%	-1.9%
CCCNC1=C(C)C(=O)C2=C(C1=O)C(COC(N)=O)[C@]1(OC)C3NC3CN21 (stereo partly drawn)	1.9%	35.5µM*	-5.1%
O=C(Nc1ccc2nc(SCC(=O)N3CCCc4ccccc43)sc2c1)c1ccccc1	.	0.4%	19.2%
Cc1cc(S(=O)(=O)N2CCN(Cc3noc(CCC(=O)N4CCCCC4)n3)CC2)ccc1F	.	-15.5%	1.4%
C/C(=N\Nc1ccccc1C)c1cccnc1	-22.1%	35.5µM*	-1.0%
Cc1nc2sc3c(NCc4ccco4)ncnc3c2c2c1COC(C)(C)C2	157.9%	?	5.6%
CCn1c(SCC(=O)c2ccc3c(c2)OCCO3)nnc1-c1ccco1	0.8%	22.4µM*	?
CCCCOc1ccc(C(=O)CCN2CCCCC2)cc1	-6.0%	0.316µM*	-14.1%
CCn1c2ccc(Cl)cc2c2nc3ccccc3nc21	-0.5%	28.2µM*	-12.7%
SMILES	AmpC inh no detg	Sm TGR inh	AmpC inh detg
COc1ccccc1/C=C\C=N\n1c(-c2ccc(Cl)cc2Cl)n[nH]c1=S	-45.1%	-1.7%	?
COc1cccc(NC(=O)N(Cc2c[nH]c3ccccc23)C2CCCCC2)c1	.	6.2%	3.8%
COc1ccccc1NC(=O)C1=C(C)Nc2c(C(=O)Nc3cccc(C)c3)cnn2C1c1ccccc1Cl (stereo not drawn)	.	11.3%	-1.0%
Cc1cc(NC(=O)COc2cccc([N+](=O)[O-])c2)no1	22.2%	44.7µM*	-8.7%
Cc1ccc(NC(=O)CSc2nc(O)cc(=O)n2C)cc1	-33.2%	28.5%	?
CCCN(C(=O)Nc1cn(CC(C)C)c(=O)c2ccccc12)c1ccc(F)cc1	.	1.0%	4.5%
COC(=O)CN1C(=O)C2(C(C#N)=C(N)Oc3n[nH]c(-c4cccs4)c32)c2ccccc21 (stereo not drawn)	.	50.1µM*	-2.4%
COc1cccc(CNC(=O)CSc2ncc(S(=O)(=O)c3ccc(C)c(Cl)c3)c(=O)[nH]2)c1	.	2.2%	20.5%
CC(=O)c1ccc(S(=O)(=O)NCC(=O)N2CCN(C/C=C/c3ccccc3)CC2)cc1	144.2%	7.94µM*	-18.3%
Cc1ccc(S(=O)(=O)n2nc(-c3ccccc3)nc2NCc2ccccc2Cl)cc1	.	-2.7%	12.8%
COc1cc(OC)c(NS(=O)(=O)c2cc3c(cc2C)NC(=O)CO3)cc1Cl	.	-5.9%	18.0%
CCOC(=O)NC1(NC2CCCCC2)Oc2ccccc2O1	-16.5%	15.8µM*	-10.7%
O=C1CC(N2CCN(Cc3ccccc3)CC2)C(=O)N1c1ccccc1 (stereo not drawn)	-25.8%	?	?
Cc1ccc2[nH]c(=O)c(CN(Cc3ccc4c(c3)OCO4)Cc3nnnn3Cc3ccco3)cc2c1	19.8%	?	?
CCCOc1cccc(C2c3c(-c4ccccc4O)n[nH]c3C(=O)N2Cc2ccco2)c1 (stereo not drawn)	.	13.7%	17.4%
